A selection: hits, their analogues and other compounds. The true share with any hit is near 12%.
Cav3 T inh = inhibitors of human Cav3.2 T-type calcium channel | AID 449739 | Cav3.2-expressing cells, Fluo-4 calcium fluorescence FDSS; active compounds read low | B-score at 10 µM | 100,000 compounds, 4% hits | O95180;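 active = single-dose well whose peak fluorescence ratio is a statistical outlier from its plate by either plate-standardised score or position-corrected B-score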
PostGolgi yeast = growth inhibition of a yeast mutant, post-Golgi transport screen; post-Golgi transport phenotypic cell assay; inhibition, % at 10 µM; 98,000 compounds, 0.9% hits; AID 739;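 note: yeast cells grown in 1536-well plates; yeast grown about 18 h at 30C before absorbance read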
DAT uptake mod = human DAT dopamine uptake with cocaine, either direction | LLC-PK1 hDAT cells, [14C]-dopamine uptake with cocaine IC80; actives deviate in either direction | B-score at 10 µM | 110,000 compounds, 1.3% hits;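 active = Z score or B-score, a plate-position-corrected score, falls beyond the plate's 99.7% confidence bounds, in either direction; inactive = both scores lie inside the 99.7% bounds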;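 note: scored against the spread of the other compound wells on the same plate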
D1 mod = allosterically modulates the human D1 dopamine receptor. 58,000 compounds, 5.9% hits. P21728. AID 641. B-score at 10 µM. HEK293 D1, CRE-luciferase, dopamine EC30 potentiation; actives deviate in either direction;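 active = luminescence count or its row- and column-corrected plate score outside the 99.7% band of the plate's sample wells, on either side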
PostGolgi ctrl = yeast control strain growth, post-Golgi counter-screen | efflux-deficient yeast background strain, growth absorbance A615, 16 h | inhibition, % at 10 µM | 98,000 compounds, 5% hits | AID 738
PLAP act = human PLAP activation; P05187; 96,000 compounds, 1.2% hits; purified PLAP enzyme, luminescent substrate read-out; active compounds read high; activation fold at 20 µM; in the data active = activation fold above about 2
Target sequence (P05187 whole entry, looked up): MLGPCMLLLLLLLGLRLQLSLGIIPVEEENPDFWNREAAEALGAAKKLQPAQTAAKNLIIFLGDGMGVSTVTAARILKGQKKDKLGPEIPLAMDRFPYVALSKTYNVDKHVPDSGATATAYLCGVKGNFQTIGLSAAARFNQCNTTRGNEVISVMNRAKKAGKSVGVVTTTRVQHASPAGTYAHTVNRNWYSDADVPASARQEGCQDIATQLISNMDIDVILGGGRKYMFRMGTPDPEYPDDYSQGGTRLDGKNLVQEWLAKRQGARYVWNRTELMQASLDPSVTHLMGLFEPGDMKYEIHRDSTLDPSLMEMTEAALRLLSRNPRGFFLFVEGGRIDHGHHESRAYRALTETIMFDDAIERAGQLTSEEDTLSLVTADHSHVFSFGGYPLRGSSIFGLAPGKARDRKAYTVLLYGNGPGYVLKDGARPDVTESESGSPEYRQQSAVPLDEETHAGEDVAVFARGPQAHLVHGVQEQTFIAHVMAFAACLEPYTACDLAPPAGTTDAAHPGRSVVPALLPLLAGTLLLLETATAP
The depositor's hits bear a star; / = not tested or not shown. Cut-off read from the data, not from the text of the source, unless noted: active = inhibition above about 30%; inactive = the rest.

SMILES	Cav3 T inh	PostGolgi yeast	DAT uptake mod	D1 mod	PostGolgi ctrl	PLAP act
CCCSc1nnc(C(C)C)n1N	-0.66	9	-0.11	/	21	1.1
COc1ccc(-c2cc(=O)c3ccccc3n2C)cc1	0.42	/	0.038	/	/	/
Cc1cc(NC(=O)CCC(=O)N(Cc2ccco2)C(C(=O)NC2CCCC2)c2ccccc2C)no1 (stereo not drawn)	-7.4*	/	0.029	/	/	/
O=C(O)c1ccc2c(c1)C(=O)N(c1ccc(Cl)cn1)C2=O	0.012	-4	0.54	0.77	16	0.9
O=C(CSc1nccc2ccccc12)N1CCN(c2ccccn2)CC1	/	8	/	-1.1	17	1.2
COc1cc(OC)c(C#N)c(S(=O)Cc2ccccc2)c1 (stereo not drawn)	0.86	13	-0.38	-0.25	36*	1.1
CC(=O)NS(=O)(=O)c1cccnc1Nc1ccc(Cl)cc1	-0.57	3	0.078	/	-3	1.2
CCOc1ccc(NC(=S)Nc2cc(-c3ccccc3)[nH]n2)cc1	-0.11	8	0.51	/	5	1.1
C=CCc1ccccc1OCC(O)CN1CCN(Cc2ccc3c(c2)OCO3)CC1 (stereo not drawn)	-2.8	99*	0.64	-5.8*	45*	1.4
CCOC(=O)/C=C1\SCC(=O)N1CC(=O)Nc1ccc(C(C)C)cc1	-3.8*	-2	0.73	/	9	1.1
COc1ccc(C)cc1NC(=O)Nc1ccccc1	-1.8	0	0.23	/	10	0.8
CCC1(CC)C(=O)C2=C3C1[C@H](C(=O)OC)C=C(C(=O)OC)C[C@H]3n1c(=O)n(-c3ccccc3)c(=O)n1[C@H]2C (stereo partly drawn)	-0.012	/	0.77	/	/	/
Fc1cccc2sc(Nc3nnc(-c4ccco4)o3)nc12	-0.92	5	-0.0094	-2.7*	24	1.5
Cc1cc([N+](=O)[O-])nn1Cc1ccccc1F	0.33	0	-0.51	/	1	1
COc1ccc(S(=O)(=O)NCCSCc2cccc(C)c2)cc1Br	-1.7	0	0.048	/	37*	0.8
COc1ccc(OC)c(/C(O)=C/C(=O)C(=O)Nc2ccccc2OC)c1	-8.5*	9	1.1	/	20	0.8
Cc1cc(C)n(-c2nc(Nc3ccccc3C(F)(F)F)nc(-n3nc(C)cc3C)n2)n1	-3.1	/	0.033	/	/	/
Cc1cccc(Nc2nc(N)nc(CN3CCN(c4ccccc4)CC3)n2)c1	-3.7*	2	1.8	-0.049	-10	1.6
Fc1ccc(N2CCN(c3ccc4c(C(F)(F)F)cc(C(F)(F)F)nc4n3)CC2)cc1	-4*	14	-1.1	/	75*	1.2
CCOC(=O)CN1C(=O)C(O)=C(C(C)=O)C1c1ccc(F)cc1 (stereo not drawn)	-0.11	7	0.24	0.41	7	1.2
CCCCCn1c(CN2CCN(c3cc(Cl)ccc3C)CC2)nc2c1c(=O)[nH]c(=O)n2C	-4.4*	-2	0.37	1.6	56*	1.1
CC1(C)C(=O)Nc2ccccc2N1C(=O)COC(=O)C1CCCCC1	-5.6*	-6	-0.43	/	2	1.1
O=C1CC(c2ccco2)CC(O)=C1C=Nc1ccc(Br)cc1 (stereo not drawn)	0.03	-3	0.068	/	1	0.7
CCc1c(O)nc(SCC(=O)Nc2ccc3c(c2)CCC3)[nH]c1=O	-0.073	-5	-1.1	0.12	17	0.9
COC(=O)c1ccc(COc2ccccc2/C=N/NS(=O)(=O)c2ccccc2)cc1	-0.4	1	0.97	/	25	1.1
SMILES	Cav3 T inh	PostGolgi yeast	DAT uptake mod	D1 mod	PostGolgi ctrl	PLAP act
C#CCOC(=O)C(NC(=O)c1ccccc1)=C1CCCCC1	0.0047	3	-0.66	/	14	0.9
COc1ccc(-c2cc(-c3ccccc3)c(C#N)c(S(C)=O)n2)cc1 (stereo not drawn)	-1.4	-2	0.31	/	18	1.3
FC(F)(F)c1cc(C(F)(F)F)c2ccc(N3CCN(c4ccc(Cl)cc4)CC3)nc2n1	-7*	16	-0.34	/	21	0.9
O=C(CN(C1CC1)S(=O)(=O)c1ccc(S(=O)(=O)NC2CCCCC2)cc1)Nc1ccccc1	-12*	1	0.51	-1.4	7	0.9
CC(=O)c1ccc(NC(=O)c2ccn[nH]2)cc1	0.87	4	-0.65	-2.2*	0	1.5
CCC(NS(=O)(=O)c1c(C)[nH]c(=O)[nH]c1=O)C12CC3CC(CC(C3)C1)C2 (stereo not drawn)	-1.1	-2	1.3	1.4	22	0.6
CCOC(=O)Cc1csc(N/N=C\c2cccc(Br)c2)n1	/	17	/	/	3	1.2
Cc1ccc(-c2nnc(COc3cccc(-n4cnnn4)c3)o2)cc1	/	-9	-11*	/	-4	1
CCOc1cc(C(=S)N2CCCCC2)ccc1OS(=O)(=O)c1ccc(Br)cc1	-4.9*	1	0.36	/	1	1
CN(C)S(=O)(=O)c1ccc(NC(=O)c2ccccn2)cc1	-1.3	11	-0.87	-1.1	1	1.1
COc1ccc2c(=O)c3c(=O)n(Cc4ccco4)c(-c4ccccc4)nc3oc2c1	-0.25	28	-0.95	-0.25	58*	0.8
COC(=O)CNC(=O)CSc1nc(N)cc(=O)[nH]1	0.5	7	-0.069	/	31*	0.9
Clc1ccc2[nH]c3c(c2c1)CCc1cn[nH]c1-3	-0.34	74*	1.1	-0.085	57*	1.1
O=S(=O)(Nc1ccc2oc(-c3ccccc3)nc2c1)c1ccccc1	-2.6	0	-0.13	/	33*	1.3
CN=C(NC)SC1CC(=O)N(c2ccccc2)C1=O (stereo not drawn)	-0.036	5	0.64	-0.023	1	0.9
CC(C)(C)CC(C)(C)NCC(O)COc1ccc2c(c1)CCC2 (stereo not drawn)	-8.3*	/	-0.44	/	/	/
Cc1cc(C)c(OC2(c3ccccc3)OC(=O)c3ccccc32)c(C)c1 (stereo not drawn)	-3.7	-10	-1.3	/	5	1
Cc1ccc(-c2cc(C(=O)NCCN3CCOCC3)no2)cc1	0.77	-5	0.0054	-0.02	30*	1.1
Cc1cc(C)cc(OCC(=O)N2CCCCCC2)c1	-0.87	-11	0.054	-0.12	34*	0.9
C=CCn1c(C)cc(C(=O)CSc2nc3ccccc3c(=O)[nH]2)c1C	0.78	25	-0.22	-0.02	89*	1.2
Cc1ccc2oc(=O)c3cc(C(=O)N4CCN(c5ncccn5)CC4)sc3c2c1	/	/	/	1.2	/	/
CSc1nnc2c(n1)OC(C1CC=C(C)CC1)Nc1ccccc1-2 (stereo not drawn)	/	/	/	0.15	/	1
CCN(CC)C(=O)COC(=O)c1cc(-c2ccc(OC)cc2)nc2ccccc12	-3.2	1	0.5	/	40*	1.7
CC(=O)Nc1ccccc1OCc1nnc(-c2cccs2)o1	0.017	2	-1.4	-0.2	7	0.9
CN1C(=O)/C(=C/c2ccccc2OCc2ccccc2F)NC1=S	/	-8	/	/	9	1
CC(=O)Nc1ccc(S(=O)(=O)N[C@H](C(=O)O)C(C)C)cc1	/	3	0.038	/	-2	1.1
OCCNc1nc(Nc2cc(Cl)ccc2OC2CCCC2)nc(N2CCCC2)n1	-0.1	/	-0.046	/	/	/

Screening results: PubChem BioAssay, several laboratories
